# Results: PubChem BioAssay (EPA / NIEHS)
# Calls of active or inactive are those of the source. How the source made its calls: active means hit-call score of the fitted dose curve at least 0.9, where 1 is the maximum; inactive means score below 0.9.
# Read-out: Pro-epidermal growth factor (Homo sapiens) (UniProt P01133)
# Experiment: LTEA_HepaRG_EGF: Life Technologies and Expression Analysis (LTEA) Assay for Epidermal growth factor (EGF) using HepaRG (AID 2283489)
# Settings: mRNA level, 48 h; actives raise or lower the signal
# Protocol: LTEA_HepaRG is a cell based, multiplexed-readout assay that uses HepaRG, a human liver cell line, with measurements taken at 48 hours after chemical dosing on a 96-well plate.LTEA_HepaRG_EGF is one of 102 assay component(s) measured in the LTEA HepaRG cell culture assay. It is a marker of Cell proliferation, survival, death.Data from the assay component LTEA_HepaRG_EGF was analyzed into 1 endpoint. This assay endpoint, LTEA_HepaRG_EGF, was analyzed with bidirectional fitting relative to DMSO as the negative control and baseline of activity. Using a type of inducible reporter, measures of mRNA induction for gain or loss-of-signal activity can be used to understand regulation of transcription factor activity. To generalize the intended target to other relatable targets, this assay endpoint is annotated to the growth factor intended target family, where the subfamily is EGF-like domain.
# A total of 1060 chemcials from the ToxCast library were tested in eight-point concentration-response experiments. Cell culture and cytotoxicity assays were conducted at Thermo Fisher Scientific's Custom Services facility (Madison, WI). A single lot of human HepaRG cells (Thermo Fisher Scientific, Frederick, MD) was used for the cell culture experiments. 96-well format collagen type I coated plates of human HepaRG cells were prepared using established methods. Briefly, cryopreserved HepaRG cells were thawed, plated at a density of approximately 100,000 cells/well in HepaRG Thaw, Plate, and General Purpose media (HPRG770, Thermo Fisher Scientific), and incubated for 48 hours. 0.5% DMSO was selected as vehicle control to balance the requisite need of DMSO in HepaRG cultures to maintain differentiation (for example, baseline metabolism, proportions of hepatocytes vs. cholangiocytes), while enabling further hepatic receptor pathway activation (for example, PXR and CAR) in response to chemical exposure. 48 hours after plating, the culture medium was replaced with HepaRG Serum-Free Incudtion Media. Cells were exposed to each test chemical in duplicate and maintained in CO2 incubators for another 48 hours. Chemical plates were thawed to room temperature and 200x concentrations of treatment groups were prepared. 8-point conentration-reponse curves were made with the highest exposure at 100 uM, followed by half-log dilutions, all in 0.5% DMSO. Each test plate contained variouse controls, induction positive controls (1mM phenobarbital), cytotoxicity positive controls ([…] aflatoxin B1), vehicle controls (0.5% DMSO), and total lysis controls (0.5% DMSO). Cell morphology images were taken using an Essen IncuCyte FLR automated microscope, with six 96-well plates imaged in about 24 minutes. Images were captured and exported and JPEG files. Spent culture media was transfered to black-well plates for the LDH assay, and remaining media was sorted at -80 C for later use. Cells were treated with RLT buffer and frozen until shipped for gene expression analysis. Total RNA was isolated from the cell suspension in 75 uL of Buffer RLT (Qiagen, Germantown, MD 20874) by Quintiles/Expression Analysis (Durham, NC) using a custom isolation procedure. Total RNA from each plate well was transferred to a preamplification plate. Fluidigm's 96.96 Dynamic ArrayTM (Fluidigm, Amsterdam, the Netherlands) technology was used for gene expression analyses by quantitative reverse transcription polymerase chain reaction (qRT-PCR, performed by Quintiles/Expression Analysis, Durham, NC)89. Standard TaqManTM Assays (Applied Biosystems/ThermoFisher Scientific, Foster City, CA) were used to assess the expression of 93 genes selected based on their selectivity and sensitivity to important hepatic receptors known to be modulated by environmental chemicals; importance in human hepatocyte functionality; and hepatotoxicity. […]
SMILES,outcome,AC50
CCC1(c2ccccc2)C(=O)N=C(O)NC1=O (stereo not given),inactive,
CCN(CC)c1ccccc1,inactive,
CCOP(=S)(OCC)SCSCC,inactive,
c1cc2c3c(cccc3c1)CC2,inactive,
CSC(C)(C)C=NO,inactive,
Nc1ccc2ccccc2c1,inactive,
Cc1ccc(N)cc1N,inactive,
CCCCN(CCCC)N=O,inactive,
CCCCc1ccccc1,inactive,
O=C(O)C(Cl)Cl,inactive,
CCOS(=O)(=O)OCC,inactive,
Nc1cc2c3c(c1)C(c1ccccc1)=N[C@@H](NC(=O)c1cccnc1)C(=O)N3CC2,inactive,
OCC1CO1 (stereo not given),inactive,
c1ccc2c(c1)Nc1ccccc1S2,inactive,
CC(C)(C)c1ccc(O)cc1,inactive,
CCOc1ccc(C(C)(C)COCc2cccc(Oc3ccccc3)c2)cc1,,15 µM (active)
O=[N+]([O-])c1ccc(Cl)c(Cl)c1,inactive,
CCC(C)(C)c1ccc(O)cc1,inactive,
c1nc[nH]n1,inactive,
CCCCCCCc1ccc(O)cc1,inactive,

SMILES,outcome,AC50
Cc1ccc(O)cc1C,inactive,
O=P1(N(CCCl)CCCl)NCCCO1 (stereo not given),inactive,
CCNc1nc(Cl)nc(NC(C)(C)C)n1,inactive,
Cc1ccc([N+](=O)[O-])cc1C,inactive,
CC(C)(C)OOC(C)(C)C,inactive,
O=P(Oc1ccccc1)(Oc1ccccc1)Oc1ccccc1,inactive,
CCOP(=S)(Oc1ccc([N+](=O)[O-])cc1)c1ccccc1 (stereo not given),,21.4 µM (active)
O=C(O)C1C(C(=O)O)C2(Cl)C(Cl)=C(Cl)C1(Cl)C2(Cl)Cl (stereo not given),inactive,
[N-]=[N+]=[N-],inactive,
Nc1ccc(Cl)cc1,inactive,
CCOC(=O)c1ccccc1C(=O)OCC,inactive,
CN(C)C(=O)Cl,inactive,
ClC1=C(Cl)C2(Cl)C3C(Cl)C(Cl)CC3C1(Cl)C2(Cl)Cl (stereo not given),,18.4 µM (active)
CCCN(CCC)c1c([N+](=O)[O-])cc(C(C)C)cc1[N+](=O)[O-],,29 µM (active)
CCCCN(CCCC)SN(C)C(=O)Oc1cccc2c1OC(C)(C)C2,inactive,
CC(Cl)(Cl)C(=O)O,inactive,
c1ccc(OP(Oc2ccccc2)Oc2ccccc2)cc1,inactive,
ClC(Cl)(Cl)c1ccccc1,inactive,
ClC(Cl)c1ccccc1,inactive,
COCCOCCO,inactive,
